Where “and” joins values, the source holds several entries; their conditions need not be identical. Equal values may be shown once. About 2,000 (36%) of roughly 5,500 compounds were called active. About 18% were inconclusive and are not listed. Cut-off read from the data, not from the text of the source: active = normalized growth mostly below about 0.91 (no sharp cut-off); inconclusive = no clear call, values can overlap the other calls; inactive = mostly above about 0.92. The list shows a part of the results.
Assay: chemical genetic growth profiling, strain panel (AID 1159580);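 note: tested at 20 µM; growth read once vehicle control cultures reached saturation at 30 °C; 1 = growth at the plate median or of vehicle wells; lower values mean less growth of the strain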
Conditions: S. cerevisiae deletion strains, growth OD

Measured: normalized growth

CC(=O)O[C@H]1C[C@@]2(C)[C@@H](C[C@@H](O)C3[C@]2(C)CC[C@H]2[C@H](C)[C@H](O)CC[C@]32C)/C1=C(/CCC=C(C)C)C(=O)O (stereo partly drawn)
inactive: locus YAL013W, strain DEP1, stronger effect = lower value 1.02 | locus YAL021C, strain ccr4, stronger effect = lower value 1.02 | locus YAL026C, strain drs2, stronger effect = lower value 1.01 | locus YAL030W, strain snc1, stronger effect = lower value 1.03 | locus YBL061C, strain skt5, stronger effect = lower value 1.04 | locus YBR009C, strain hhf1, stronger effect = lower value 1.02 | locus YBR021W, strain FUR4, stronger effect = lower value 1.04 | locus YBR023C, strain chs3, stronger effect = lower value 1.04 | locus YBR171W, strain sec66, stronger effect = lower value 1.01 | locus YBR229C, strain ROT2, stronger effect = lower value 1.01 | locus YBR231C, strain swc5, stronger effect = lower value 0.988 | locus YBR279W, strain paf1, stronger effect = lower value 1.03 | locus YCL011C, strain gbp2, stronger effect = lower value 1.01 | locus YCL016C, strain dcc1, stronger effect = lower value 1.05 | locus YCL029C, strain bik1, stronger effect = lower value 1.03 | locus YCL061C, strain MRC1, stronger effect = lower value 1.02 | locus YCL069W, strain vba3, stronger effect = lower value 1.01 | locus YCR088W, strain abp1, stronger effect = lower value 1.01 | locus YDL005C, strain med2, stronger effect = lower value 1.04 | locus YDL035C, strain GPR1, stronger effect = lower value 0.989 | locus YDL040C, strain nat1, stronger effect = lower value 1.02 | locus YDL074C, strain BRE1, stronger effect = lower value 1.03 | locus YDL101C, strain DUN1, stronger effect = lower value 1.01 | locus YDL134C, strain PPH21, stronger effect = lower value 1 | locus YDL185W, strain tfp1, stronger effect = lower value 1.01 | locus YDL192W, strain arf1, stronger effect = lower value 1.03 | locus YDR001C, strain nth1, stronger effect = lower value 1 | locus YDR069C, strain doa4, stronger effect = lower value 1.03 | locus YDR101C, strain arx1, stronger effect = lower value 1.02 | locus YDR137W, strain rgp1, stronger effect = lower value 1 | locus YDR150W, strain NUM1, stronger effect = lower value 1.02 | locus YDR159W, strain sac3, stronger effect = lower value 0.989 | locus YDR162C, strain NBP2, stronger effect = lower value 1 | locus YDR195W, strain ref2 1.03 | locus YDR297W, strain sur2, stronger effect = lower value 1.02 | locus YDR318W, strain mcm21, stronger effect = lower value 1.03 | locus YDR334W, strain swr1, stronger effect = lower value 1.02 | locus YDR335W, strain msn5, stronger effect = lower value 1.04 | locus YDR388W, stronger effect = lower value 1.04 | locus YDR392W, strain spt3, stronger effect = lower value 0.998 | locus YDR502C, strain sam2, stronger effect = lower value 1.04 | locus YEL003W, strain gim4, stronger effect = lower value 0.998 | locus YEL037C, strain rad23, stronger effect = lower value 1 | locus YEL061C, strain CIN8 (second series), stronger effect = lower value 1.01 | locus YEL061C, strain CIN8, stronger effect = lower value 1.01 | locus YER015W, strain faa2, stronger effect = lower value 1.03 | locus YER016W, strain bim1, stronger effect = lower value 1.01 | locus YER110C, stronger effect = lower value 1.02 | locus YER111C, strain swi4, stronger effect = lower value 1.03 | locus YER155C, strain BEM2 (second series), stronger effect = lower value 1.01 | locus YER155C, strain BEM2, stronger effect = lower value 1.01 | locus YER167W, strain BCK2, stronger effect = lower value 1.02 | locus YFR010W, strain ubp6, stronger effect = lower value 1.02 | locus YGL078C, strain dbp3, stronger effect = lower value 1.04 | locus YGL086W, strain mad1, stronger effect = lower value 1.01 | locus YGL167C, strain pmr1, stronger effect = lower value 1.02 | locus YGL173C, strain kem1, stronger effect = lower value 1.01 | locus YGL227W, strain vid30, stronger effect = lower value 1.01 | locus YGL240W, strain doc1, stronger effect = lower value 1.01 | locus YGL248W, strain PDE1, stronger effect = lower value 1.01 | locus YGL253W, strain hxk2, stronger effect = lower value 1.01 | locus YGR078C, strain PAC10, stronger effect = lower value 1.02 | locus YGR135W, strain pre9, stronger effect = lower value 1.06 | locus YGR229C, strain SMI1, stronger effect = lower value 1.02 | locus YGR252W, strain gcn5, stronger effect = lower value 1.02 | locus YHR013C, strain ard1, stronger effect = lower value 1.08 | locus YHR027C, strain rpn1, stronger effect = lower value 1.03 | locus YHR030C, strain SLT2, stronger effect = lower value 1.02 and 0.951 | locus YHR079C, strain IRE1 (second series), stronger effect = lower value 1.01 | locus YHR079C, strain IRE1, stronger effect = lower value 0.959 | locus YHR094C, strain hxt1, stronger effect = lower value 1.03 | locus YHR129C, strain ARP1, stronger effect = lower value 1.01 | locus YHR142W, strain chs7, stronger effect = lower value 1.04 | locus YHR200W, strain rpn10, stronger effect = lower value 1.05 | locus YIL066C, strain RNR3, stronger effect = lower value 1.01 | locus YIL073C, strain SPO22, stronger effect = lower value 1.03 | locus YIL125W, strain kgd1, stronger effect = lower value 1.03 | locus YIR030C, strain dcg1, stronger effect = lower value 1.04 | locus YJL092W, strain hpr5, stronger effect = lower value 1.01 | locus YJL095W, strain BCK1 (second series), stronger effect = lower value 1.03 | locus YJL095W, strain BCK1, stronger effect = lower value 1.03 and 0.977 | locus YJL115W, strain asf1, stronger effect = lower value 1.03 | locus YJL129C, strain trk1, stronger effect = lower value 1.03 | locus YJL134W, strain LCB3, stronger effect = lower value 1.01 | locus YJL154C, strain vps35, stronger effect = lower value 0.993 | locus YJL164C, strain tpk1, stronger effect = lower value 1.06 | locus YJL166W, strain qcr8, stronger effect = lower value 1.08 | locus YJL168C, strain set2, stronger effect = lower value 1.02

— PubChem BioAssay AID1159580 (chemical genetic matrix, 2015)
